# High-throughput results from PubChem BioAssay.
# An excerpt weighted towards active compounds, which were near 7.7% of everything screened.
# Giardia FBPA inh – blocks Giardia fructose-bisphosphate aldolase activity. purified Giardia FBPA. Potency, µM (doses to about 59.6 µM), for inactives: top-dose activity, negative = inhibition, actives largely listed as inhibitors. 290,000 compounds, 0.71% hits; further: potency means the concentration at half of the fitted maximal effect; nearly all actives have a fitted effect of over 55% in size
# Target sequence (A8B2U2 whole entry, looked up): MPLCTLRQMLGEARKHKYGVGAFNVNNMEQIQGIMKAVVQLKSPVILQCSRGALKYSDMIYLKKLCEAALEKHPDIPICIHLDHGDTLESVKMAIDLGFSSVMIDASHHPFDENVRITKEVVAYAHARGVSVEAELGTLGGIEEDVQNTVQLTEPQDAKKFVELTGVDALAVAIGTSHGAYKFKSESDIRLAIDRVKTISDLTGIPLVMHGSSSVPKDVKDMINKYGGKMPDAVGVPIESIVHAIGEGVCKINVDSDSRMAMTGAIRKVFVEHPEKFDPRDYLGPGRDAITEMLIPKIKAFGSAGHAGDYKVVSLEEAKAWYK
#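 40 nM FBPA preincubated 10 min at RT with compound (up to 57.5 uM final), then substrate plus GAPDH/TPI/NAD/arsenate coupling and diaphorase/resazurin added. Fluorescence read after 20 min at RT, 525/598 nm.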
# HCMV inh – human cytomegalovirus inhibition; 410,000 compounds, 4.5% hits; activity change, negative = inhibition, % at 57.5 µM; HFF cells, HCMV-luciferase reporter, 72 h; hits give low values; in the data active means activity change below about -60%; inconclusive means no clear call, values can overlap the other calls; inactive means above about -39%
#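 Two-dose cell screen: HFF monolayers treated with compounds and infected with luciferase-expressing HCMV at 1 PFU/cell, 72 h at 37C, then lysed for luciferase measurement.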
# Tb PYK inh – T. brucei pyruvate kinase inhibition; Q57TT1; TbPYK enzyme, Kinase-Glo Plus ATP luminescence, 45 min; Potency, µM (series often up to 76.8 µM), without a hit: top-dose activity, negative = inhibition, actives largely listed as inhibitors; 410,000 compounds, 0.12% hits; AID 624173; further: potency means the concentration at half of the fitted maximal effect; nearly all actives have a fitted effect of over 50% in size
#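 Screened from lowest to highest concentration, compounds were pinned into TbPYK/substrate mixtures, and ADP (130 uM final) was added. Plates sat at room temperature for 45 min prior to Kinase-Glo Plus detection by luminescence.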
# FMDV inh – antivirals against foot and mouth disease virus; 410,000 compounds, 1.2% hits; Potency, µM (titrated, usually from 57.9 µM), for inactives: at the highest dose activity change, negative = inhibition, actives largely listed as inhibitors; FMDV antiviral cell-based qHTS; calls by dose curve; tested in HEK293T cells; further: read-out not given here; potency means the concentration at half of the fitted maximal effect; nearly all actives have a fitted effect of over 45% in size
# Sm TGR block – inhibitors of Schistosoma mansoni thioredoxin glutathione reductase; Q962Y6; purified TGR, DTNB reduction, TNB absorbance 405 nm; Potency, µM (highest dose often 114 µM), without a hit: top-dose activity change, negative = inhibition, most hits filed as inhibitors; 360,000 compounds, 3% hits; further: potency means the concentration at half of the fitted maximal effect; nearly all actives have a fitted effect of over 60% in size
#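 TGR 20 nM + NADPH 100 uM (dispensed conc.), cpd preinc 15 min RT; start with NADPH (500 uM addition) then DTNB (15 mM addition). Kinetic TNB absorbance, 405 nm filter. Four-parameter Hill fit across titration.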
# RE007 growth inh – less growth of the S. pombe RE007 Vpr strain | S. pombe RE007 Vpr strain, BacTiter-Glo ATP luminescence, 24 h | Potency, µM (highest dose often 92.2 µM), for the others: top-dose activity change, negative = less growth, usual class: inhibitors | 360,000 compounds, 0.21% hits | AID 651644; active means well fitted falling curve with a large enough effect; inconclusive means small, poorly fitted or top-dose-only effect; inactive means no such curve, though single readings can be large or run the other way; further: potency means the concentration at half of the fitted maximal effect; nearly all actives have a fitted effect of over 50% in size
#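 Fission yeast strain RE007, carrying one chromosomally integrated HIV-1 vpr copy, was seeded at OD 0.01 in PMG+AL medium with 23 nL pinned compound. After 24 h at 30 °C and 99% humidity, viability was read by BacTiter-Glo luminescence.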
# * = called active by the depositor; u = inconclusive; x = no result given; [ ] = another dose, or the depositor's remark. Unless noted, the call rests on the fitted dose curve; in most records, active means well fitted curve in the direction sought with a large enough effect; inconclusive means small, poorly fitted or top-dose-only effect, or another doubt; inactive means no such curve, though single readings can be large; an effect the other way counts as inactive or inconclusive. On the % scale 0 is the no-effect control and ±100 the full control effect.
SMILES,Giardia FBPA inh,HCMV inh,Tb PYK inh,FMDV inh,Sm TGR block,RE007 growth inh
Cc1ccc(-c2nn(CC(=O)NCc3cc(-c4nn(C)c(=O)c5ccccc45)ccc3C)c(=O)c3ccccc23)cc1,2%,-95*,-7%,16µM*,-3%,12%
Cc1cccc(NC(=S)N=Nc2c(O)[nH]c3ccccc23)c1,-15%,-25,-9%,-28%,-1%,3%
Cc1ccc(NC(=S)NCC23C=CC(O2)C2C(=O)N(c4ccc(C)cc4)C(=O)C23)cc1 (stereo not given),-4%,27,-13%,13%,5µM*,8.9µM*
CCN(CC(=O)Nc1cc(Cl)ccc1C)C(=O)CCOc1ccccc1C,x,-14,-5%,u,35µM*,20%
O=[N+]([O-])c1ccc(O)c(/C=N/Nc2nc3ccccc3[nH]2)c1,-11%,-99*,-7%,11%,4%,50%
C=CCNC(=S)/N=c1/ccccn1CC,u,-98*,1%,-6%,u,u
CC(C)(C)NC(=O)C(c1ccccc1)n1c(-c2ccccc2Br)nc2ccccc21 (stereo not given),x,54,x,x,x,x
CCOc1ccc(C(=O)Nc2ccc3nc(N4CCN(CC)CC4)cc(C)c3c2)cc1,3%,u,-2%,u,2%,3%
O=c1oc2ccccc2cc1-c1cn2ccccc2n1,-17%,-63*,u,7.9µM*,-32%,u
COc1ccc(OC)c(NC(=O)c2c(NCc3ccc(OC)c(OC)c3)sc3c2CCC(C)C3)c1 (stereo not given),x,3,-26%,-13%,-1%,x
CCCNC(=O)OC[C@@H]1O[C@H](CCO/N=C2\c3cc(OC)ccc3O[C@H](c3cccc(OC)c3)[C@H]2O)C=C[C@@H]1Oc1ccc(OC)cc1,1%[12.9 µM],x,x,x,x,x
COc1ccc(CNC(=O)C2CCN(S(=O)(=O)c3cccc(C(F)(F)F)c3)CC2)cc1,x,-21,-2%,-6%,-6%,0%
CC1CCN(S(=O)(=O)c2ccc(NC(=O)c3ccccc3F)cc2)CC1,-3%,-62*,0%,-27%,5%,17%
Cc1ccc2c(CC(=O)Nc3ccc(S(=O)(=O)N4CCCCC4)cc3)coc2c1C,x,22,-14%,8%,5%,x
CC(Oc1ccccc1)C(=O)Nc1nc(-c2ccccn2)cs1 (stereo not given),x,u,-12%,-21%,-12%,u
COc1ccccc1C=CC(=O)C=Cc1ccccc1OC,x,-100*,0%,u,x,-18%
Cc1cccc(C[C@H](C(=O)O)N2C(=O)c3ccc(C(=O)O)cc3C2=O)c1,6%,x,x,x,-1%,x
Oc1c(CN2CCCCC2)ccc2cccnc12,x,-74*,-7%,-26%,x,-16%
COc1ccc(NC(=O)CCC2CCCCC2)cc1S(=O)(=O)N1CCCCC1,-2%,-82*,-10%,-12%,16%,3%
CCOc1ccc(-n2c(=O)c3sc4ccccc4c3n(Cc3cccc(C)c3)c2=O)cc1,x,-5,6%,-22%,0%,x
CN1CC(O)C2=CC(=O)C(=O)C=C21 (stereo not given),x,x,x,-16%,x,x
COc1cc2c3nc4n(c(=O)c3n(CC(=O)NCC3CCCO3)c2cc1OC)CCS4 (stereo not given),10%,-92*,0%,-12%,141%,-4%
Cc1cccc(C)c1-n1nnnc1C(c1cccc2ccccc12)N1CCN(C/C=C/c2ccccc2)CC1 (stereo not given),x,-7,8%,-20%,x,-17%
C=CCNC(=S)NC(=O)c1ccc(C)c(Br)c1,u,-19,-5%,18%,32µM*,u
C/C(=N\NC(=O)CNc1cccc(C)c1)c1ccc(Br)s1,-1%,-62*,2%,9%,-15%,5%
SMILES,Giardia FBPA inh,HCMV inh,Tb PYK inh,FMDV inh,Sm TGR block,RE007 growth inh
CC(=NNc1cc(C)c2cc(C)ccc2n1)c1ccccn1,x,-100*,x,x,x,x
Cc1ccc(CNC(=O)CCS(=O)(=O)c2cc(Br)cc3c2N(C(=O)C2CC2)CC3)cc1,x,-17,5%,19%,-4%,x
CCC(=O)NC(=S)Nc1ccc(-c2nc3ccccc3s2)cc1,0%,78,-1%,3%,5%,-15%
O=C1C(=Cc2ccco2)CCC1=Cc1ccco1,x,u,u,-51%,x,-13%
Cc1ccc(C)c(Nc2nn3c(=O)c4ccc(C(=O)NCc5cccs5)cc4nc3s2)c1,x,-99*,-4%,-15%,2%,x
Cc1ccc(-c2sc(-c3cccnc3)nc2CC(=O)O)cc1,7%,-35,-1%,-4%,40µM*,20%
Cc1ccc(S(=O)(=O)c2nc(-c3cccc(C)c3)oc2N2CCCCC2)cc1,x,28,2%,31%,20µM*,x
CNCc1ccccc1Sc1cccc2ccccc12,0%,u,-7%,0%,-6%,-12%
N=c1sccn1CC(=O)Nc1ccccc1Sc1ccccc1,0%,-62*,-6%,-28%,2%,-23%
Cc1cc(O)c(CN(C)C)c2c1C(=O)/C(=C/c1ccco1)O2,-6%,-17,-17%,-15%,4µM*,1%
CC(C)c1ccc(OCCCN2CCC(C(O)(c3ccccc3)c3ccccc3)CC2)cc1,x,-99*,x,x,x,x
CN(C)CCN(C)Cc1ccccc1Sc1cccc2ccccc12,-14%,-75*,4%,u,21%,15%
COc1cc(C2c3cc4c(cc3CC3COC(=O)C32)OCO4)cc(OC)c1OC (stereo not given),x,1,-7%,-14%,x,5%
Cc1c(Cl)cccc1NC(=O)c1cc(-c2cccs2)on1,x,-4,-1%,25%,0%,x
COc1ncc2nc(CCc3ccccc3)c(=O)n(Cc3cccs3)c2n1,-1%,x,-6%,-7%,x,x
CN(c1ccccc1)S(=O)(=O)c1ccccc1Br,x,-81*,0%,-12%,0%,6%
COc1ccc(-n2c(=O)cnc3cnc(Oc4ccccc4)nc32)cc1,-5%,x,-2%,-10%,x,x
COc1cccc(CNC(=O)CCS(=O)(=O)c2cccc3nsnc23)c1,-3%,60,-11%,-19%,-7%,17%
